# Shiga toxin inh: Shiga toxin inhibition; Vero cells, Shiga toxin protein synthesis inhibition reporter; inhibition, % at 38.7 µM; actives 9.2% (n = 290,000); in the data active = inhibition mostly above about 28%, no sharp cut-off; inactive = mostly below about 43%; also: 0% is about no effect
# AMA1 RON2 block: AMA1-RON2 (P. falciparum) interaction inhibition; AlphaScreen AMA1-biotinylated RON2 peptide binding; Potency, µM (top dose mostly 58.2 µM), for inactives: top-dose activity change, negative = inhibition, actives largely listed as inhibitors; actives 0.2% (n = 360,000); active = well fitted inhibition curve with a large enough effect; inconclusive = small, poorly fitted or top-dose-only effect; inactive = no such curve, though single readings can be large or run the other way;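 also: potency is read from the fitted curve at half-maximal effect; 0% = vehicle wells and -100% = peptide control; nearly all actives have a fitted effect of over 45% in size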
#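 AMA1 (3D7) with his tag at 25 nM final met compounds first, then biotinylated RON2 peptide at 25 nM; detection used donor plus acceptor beads, 10 µg/mL apiece, read by AlphaScreen after 30 min at room temperature.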
# Cycloheximide cs: counter-screen hit for Shiga toxin inhibitors, cycloheximide; cell reporter, cycloheximide protein synthesis inhibition counterscreen; max response, %; actives 12% (n = 300,000); AID 2314; in the data active = max response mostly above about 13%, no sharp cut-off; inactive = mostly below about 14%; also: read at 38.3 µM for the half of the compounds with a filed dose; 0% is about no effect
# Marburg entry inh: blocks Marburg virus binding to or entry into cells. Marburg virus pseudotyped entry inhibition, cell reporter. Potency, µM (highest dose often 37.8 µM), for inactives: top-dose activity change, negative = inhibition, actives largely listed as inhibitors. actives 1.8% (n = 300,000). AID 540276; calls by dose curve; tested in HEK293 cells; also: potency is read from the fitted curve at half-maximal effect; % is scaled to controls: 0 for no effect and ±100 for the full control effect
# Lassa entry inh: blocks Lassa virus binding to or entry into cells. actives 1.2% (n = 300,000). Potency, µM (highest dose often 37.9 µM), inactives show at the top dose activity change, negative = inhibition, actives largely listed as inhibitors. Lassa virus pseudotype entry inhibition, cell reporter; calls by dose curve; tested in HEK293 cells; also: potency is read from the fitted curve at half-maximal effect; % is scaled to controls: 0 for no effect and ±100 for the full control effect; nearly all actives have a fitted effect of over 50% in size
# Numbers without * were called inactive; ? = inconclusive; . = no result shown; ! = not confirmed by another sample; [ ] = remark or other dose. This excerpt belongs to a sample that is enriched for hits.
SMILES,Shiga toxin inh,AMA1 RON2 block,Cycloheximide cs,Marburg entry inh,Lassa entry inh
Cc1ccc(-c2nnc(SCC(=O)Nc3ccccc3F)o2)cc1,-3,12%,16*,.,.
COc1cccc(NC(=O)Cn2c(=O)n(-c3ccc(C)cc3)c(=O)c3ccccc32)c1,.,.,.,?,-25%[46.1 µM]
CN(CCOC(=O)c1ccc2c(c1)OCCO2)Cc1ccccc1,19*,-3%,41*,7%[46.1 µM],-4%
C/C(=N/OCC(=O)Nc1ccccc1)c1cccs1,60*,4%,27*,25%[46.1 µM],-16%
CS(=O)(=O)N1N=C(c2ccco2)CC1c1ccccc1 (centres undefined),-2,0%,-2,26%,9%
Cc1cccc(C(=O)c2c(N)sc3c2CCCC3)c1,19,-6%,9,-22%,4%
CSc1cnn(CCC#N)c(=O)n1,.,3%,.,.,.
Cc1ccc2c(c1)c(C)c(C)n2CC(O)Cn1nnc2ccccc21 (centres undefined),52,7%,30*,21µM*,?
Cc1cc(/C=N/NC(=O)c2ccncc2)c(C)n1-c1cccc(C(F)(F)F)c1,6,68%,8,-18%,?
COc1ccc(NC(=O)Cn2c(SCc3cccc(Cl)c3)nc3ccncc32)c(OC)c1OC,.,.,.,-3%[46.1 µM],3%[46.1 µM]
O=C(O)c1cc(-c2ccc3c(c2)OCCO3)n[nH]1,-13,16%,-2,?,6%
N#CCSc1ccsc1C(=O)Nc1ccc(F)cc1,32,29%,22*,1%,8%
CCN1CCc2c(sc(NC(=O)c3ccc(C(=O)c4ccccc4)cc3)c2C(N)=O)C1,-11,-4%,-3,?,?
Cc1nc(C)c(C(=O)Nc2cccc(F)c2)s1,35*,-5%,19*,8%[46.1 µM],0%[46.1 µM]
CCN(CC)CCN1c2ccccc2Sc2ccccc21,-11,-7%,-4,?,?
CN(Cc1cnc2nc(N)nc(N)c2n1)c1ccc(C(=O)N[C@@H](CCC(=O)O)C(=O)O)cc1,.,3%,.,0.04µM*!,?
Cc1ccc2nc(NC(=O)CN3CCOCC3)sc2c1,64*,-3%,33*,-10%,19%
C#CCn1cc2c(c1-c1ccccc1)c(=O)n(C)c(=O)n2C,.,15%,.,.,.
CC(C)(C)NC(=O)c1cc(-c2ccccc2)n[nH]1,11,-6%,4,5%,-7%
CCOc1ccc2nc(NC(=O)c3ccccc3)sc2c1,.,.,.,.,-1%[46.1 µM]
Cc1cccc(C(=O)Nc2cccc(-c3cnc4ccccc4n3)c2)c1,59,1%,12,-24%,?
O=[N+]([O-])c1ccc(/C=C/c2ccc3ccccc3n2)cc1,30,-10%,21*,?,2µM*
Cn1cc(SCC(=O)Nc2nccs2)c2ccccc21,83*,-2%,40*,.,.
C#CCNC(=O)c1ccc(OCc2ccccc2)cc1Cl,58*,-16%,19,16%[46.1 µM],1%[46.1 µM]
Cc1cc(C)c(Cn2c(C)c(CNCCCc3ccccc3)c(C(=O)O)c2C)c(C)c1,.,.,.,-28%[46.1 µM],-12%[46.1 µM]
SMILES,Shiga toxin inh,AMA1 RON2 block,Cycloheximide cs,Marburg entry inh,Lassa entry inh
O=C1N(c2ccccc2)CCN1c1ccccc1,.,2%,38*,.,.
COC(=O)N1C2CC3(C)CC(=O)CC1(C)C3c1ccccc12 (centres undefined),.,.,.,5%[14.2 µM],.
CC(C)c1ccc(OCC(=O)NC2CCCC2)cc1,63*,0%,34*,.,.
O=C(NCc1cn(-c2ccccc2)nc1-c1ccccc1)c1cccc([N+](=O)[O-])c1,12,-18%,13*,-3%,14%
COc1ccc(OC)c(Nc2ncnc3sccc23)c1,19,7%,15*,.,.
CCc1cccc(C)c1Nc1nc2ccccc2n2cnnc12,-6,9%,-6,-23%,?
O=C(OCc1nc2ccccc2s1)C1CCN(C2=NS(=O)(=O)c3ccccc32)CC1,60*,-19%,61*,21%,21%
COc1cccc(/C=C/C(=O)OCC(=O)Nc2cccc(S(=O)(=O)N3CCCCC3)c2)c1OC,61*,-16%,13,-5%,2%
COc1ccc2c(Cl)c(C(=O)N/N=C/c3cccnc3)sc2c1,47*,38%,20*,-26%[46.1 µM],?
CC(C)CC(=O)Nc1ccc(C(=O)OCc2cc(=O)n3nc(C(C)C)sc3n2)cc1,.,.,.,.,7%[46.1 µM]

# High-throughput results: PubChem, National Center for Advancing Translational Sciences (NCATS)
